This note sets out measurements from PubChem BioAssay.

Assay [1] in a line: viability loss in pontine glioma line – cell-based, SU-DIPG-XVII, MIPE5.0, CellTiter-Glo, qHTS, dose response (AID 1347060; cut-off not given, nearly all actives have AC50 up to about 26 µM;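 as to AC50: cells exposed to compound for 48 hours before viability readout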). Particulars: CellTiter-Glo ATP luminescence. (In general: Cellular ATP, detected with luciferase, serves as a proxy for viable cell number.)
Assay [2] in a line: viability loss in pontine glioma line – cell-based, JHH-DIPG-1, MIPE4.0, CellTiter-Glo, qHTS, dose response (AID 1347062; cut-off not given, nearly all actives have AC50 up to about 27 µM;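 as to AC50: cells exposed to compound for two days before readout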). The conditions noted are these: JHH-DIPG-1 viability, CellTiter-Glo ATP luminescence.
The nature of assay [3]: viability loss in pontine glioma line – cell-based, SU-DIPG-IV, MIPE4.0, CellTiter-Glo, qHTS, dose response (AID 1347063; cut-off not given, nearly all actives have AC50 up to about 30 µM;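 also: compound exposure lasted 48 hours before the viability readout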). The conditions noted are these: CellTiter-Glo ATP luminescence.
Assay [4] in a line: viability loss in pontine glioma line – cell-based, SU-DIPG-XXV, MIPE5.0, CellTiter-Glo, qHTS, dose response (AID 1347065; cut-off not given, nearly all actives have AC50 up to about 26 µM;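 also: cells exposed to compound for 48 hours before ATP readout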). The conditions noted are these: CellTiter-Glo ATP luminescence.
Assay [5] can be described thus: JHH-DIPG-1 glioma cell viability, MIPE5.0 library, CellTiter-Glo luminescence, qHTS (AID 1347067; cut-off not given, nearly all actives have AC50 up to about 26 µM;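 also: cells exposed to compound for 48 hours before readout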). The conditions noted are these: JHH-DIPG-1 glioma viability, CellTiter-Glo ATP luminescence.
Assay [6] can be described thus: viability loss with induced miR-34 in A549 – imaging, A549 dox-inducible miR-34, nuclei and caspase counts, primary screen (AID 1347080;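 active = compounds whose cell count with miR-34 switched on is under 0.7 times the count with it off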). The conditions noted are these: A549 miR-34 inducible, Hoechst nuclei count, 48 h.
Assay [7] in a line: growth inhibition of DIPG cells – cell-based, MIPE4.0 library, CellTiter-Glo luminescence, qHTS (AID 1347066; cut-off not given, nearly all actives have AC50 up to about 30 µM;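 also: cells exposed to compound for 48 hours before readout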). The conditions noted are these: SU-DIPG-VI viability, CellTiter-Glo ATP luminescence.
Assay [8] can be described thus: viability loss in pontine glioma line – cell-based, SU-DIPG-XIII, MIPE5.0, CellTiter-Glo, qHTS, dose response (AID 1347064; cut-off not given, nearly all actives have AC50 up to about 23 µM;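 as to AC50: cells exposed to compound for 48 hours before the viability read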). The conditions noted are these: CellTiter-Glo ATP luminescence.
A short description of assay [9]: growth inhibition of DIPG cells – cell-based, MIPE5.0 library, qHTS (AID 1347068; cut-off not given, nearly all actives have IC50 up to about 30 µM;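 as to IC50: cells exposed to compound for 48 hours before viability readout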). The conditions noted are these: SU-DIPG-XXV viability. On the technique in general: In qHTS, concentration-response curves come from the screen itself.
Assay [10] is described as follows: MELAS cybrid and Rieske KO viability enhancers – cell-based, MELAS cybrids, Rieske KO mouse fibroblasts, CellTiter-Glo, primary screen (AID 1508586;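 active = mean z-score across replicates of 1.96 or higher in either the MELAS or the Rieske mutant cell line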;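 also: z relative to plate mean and SD of compound and empty wells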). Particulars: low glucose.
The nature of assay [11]: compounds altering HSF1 focus formation in cells – imaging, Selleck Cancer Library (AID 1347162; in the data active = plate-normalised HSF1 focus index below about 0.46). Particulars: human cells, HSF1 nuclear foci imaging, at 10 µM; SSMD: measured here: HSF1 foci SSMD mean; cell count: measured here: cell number; plate-normalised HSF1 focus index: stronger effect = lower value.
The nature of assay [12]: drug combination growth inhibition, ovarian cancer – cell-based, oncology-focused library, rucaparib conditional, profiling panel (AID 1508598). The conditions noted are these: patient-derived ovarian cancer cells, CellTiter-Glo viability, 144 h, stronger effect = lower value.
Where [13] appears, read: stronger effect = lower value, cell number ratio, induced over uninduced.
[14] abbreviates: measured here: relative caspase fold change +Dox/-Dox.
Where [15] appears, read: measured here: total cells with miR-34 induction, stronger effect = lower value.
[16] abbreviates: measured here: total cells without miR-34 induction.
The mark [17] stands for this setting: MELAS cybrid survival, CellTiter-Glo 48 h, stronger effect = higher value.
Where [18] appears, read: Rieske KO mouse fibroblast survival, CellTiter-Glo 72 h.

“And” between values parts separate entries of the source, which are not always exact repeats. Equal entries are not always repeated. Records with an inconclusive call do not appear. The source made the active and inactive calls.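 The calls were made as follows, unless noted: active = normalized viability below 100% at a tested concentration; inactive = the rest.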

With `CCOC(=O)[C@H]1O[C@@H]1C(=O)N[C@@H](CC(C)C)C(=O)NCCC(C)C`, the outcome in assay [1], in [2], in assay [3], in assay [4] and in [5] was inactive. The figures for the fold change in assay [6] (setting [13]) and in assay [6] (setting [14]) were 0.97 (inactive) and 0.856, respectively. Further, the cell count in assay [6] (setting [15]) was 4650; in assay [6] (setting [16]), 4800.

As usually defined, the AC50 is the midpoint of the concentration-response curve, whichever way the signal moves. For the compound `CCN(CC)CCCCNc1nc2cc(Cl)c(Cl)cc2nc1-c1ccc(-c2cccs2)s1`, the AC50 in assay [1] is 6.61 µM (active); in assay [2], 7.43 µM (active); in assay [3], 7.43 µM (active); in assay [4], 5.25 µM (active); in [7] it was 14.8 µM (active); in assay [5], 9.34 µM (active).

For the compound `NC(=O)N1CCC(CC(=O)N2CCC([C@H]3c4ncc(Br)cc4CCc4cc(Cl)cc(Br)c43)CC2)CC1`, the AC50 in assay [1] is 18.6 µM (active); in [2] it was 23.5 µM (active); in [3], 18.7 µM (active); in assay [4], 16.6 µM (active); in assay [7] it was 16.6 µM (active); in assay [5] it was 23.5 µM (active).

For `Cc1cc(-c2ncc(CC(=O)Nc3ccc(-c4cnccn4)cn3)cc2C)ccn1`, the call in assay [1], in assay [2], in [8], in assay [7] and in assay [9] was inactive. Further, the fold change in assay [6] (setting [13]) was 0.911 (inactive); in assay [6] (setting [14]) it was 0.406. Moreover, the cell count in [6] (setting [15]) worked out at 6130; in [6] (setting [16]) it was 6730. Moreover, the z-score in assay [10] (setting [17]) is -0.348 (inactive); in assay [10] (setting [18]), 0.85.

One may read the viability as a read-out of living cells in per cent, often relative to untreated cells. Turning to `CC(=O)c1c(C)c2cnc(Nc3ccc(N4CCNCC4)cn3)nc2n(C2CCCC2)c1=O`, the AC50 in assay [1] was 23.5 µM (active); in assay [2], 29.6 µM (active); in assay [8] it was 20.9 µM (active); in assay [4], 18.6 µM (active); in [5], 20.9 µM (active). In [9], the compound was classed as inactive. Further, the values for the fold change in assay [6] (setting [13]) and in [6] (setting [14]) were 0.86 (inactive) and 1.36, respectively. In addition, the cell count turned out to be 3100 in [6] (setting [15]), 3600 in assay [6] (setting [16]) and 5060 in [11]. This compound also gave an SSMD in [11] of -9.93. Also, the plate-normalised HSF1 focus index in assay [11] is 0.38 (inactive). In addition, the figures for the z-score in assay [10] (setting [17]) and in [10] (setting [18]) were 0.0111 (inactive) and -0.48, respectively. Further, the viability in assay [12] (at 0.000305 µM, OCI-C5x cells, with rucaparib 10 µM, 100% = cells with rucaparib alone) was 132% (inactive); in [12] (at 0.000305 µM, OCI-C5x cells, without rucaparib), 95.6% (active); in assay [12] (at 0.000305 µM, OCI-P5x cells, with rucaparib 20 µM, 100% = cells with rucaparib alone), 93.8% (active); in assay [12] (at 0.000305 µM, OCI-P5x cells, without rucaparib), 93.8% (active); in assay [12] (at 0.00122 µM, OCI-C5x cells, with rucaparib 10 µM, 100% = cells with rucaparib alone), 119% (inactive); in assay [12] (at 0.00122 µM, OCI-C5x cells, without rucaparib), 104% (inactive). The viability in assay [12] (at 0.00122 µM, OCI-P5x cells, with rucaparib 20 µM, 100% = cells with rucaparib alone) was 94.1% (active); in [12] (at 0.00122 µM, OCI-P5x cells, without rucaparib), 91.2% (active); in assay [12] (at 0.00488 µM, OCI-C5x cells, with rucaparib 10 µM, 100% = cells with rucaparib alone), 119% (inactive); in assay [12] (at 0.00488 µM, OCI-C5x cells, without rucaparib), 104% (inactive); in [12] (at 0.00488 µM, OCI-P5x cells, with rucaparib 20 µM, 100% = cells with rucaparib alone), 95.4% (active); in assay [12] (at 0.00488 µM, OCI-P5x cells, without rucaparib), 100% (inactive). The viability in [12] (at 0.0195 µM, OCI-C5x cells, with rucaparib 10 µM, 100% = cells with rucaparib alone) is 122% (inactive); in assay [12] (at 0.0195 µM, OCI-C5x cells, without rucaparib), 116% (inactive); in assay [12] (at 0.0195 µM, OCI-P5x cells, with rucaparib 20 µM, 100% = cells with rucaparib alone), 95% (active); in [12] (at 0.0195 µM, OCI-P5x cells, without rucaparib), 94.4% (active); in assay [12] (at 0.0781 µM, OCI-C5x cells, with rucaparib 10 µM, 100% = cells with rucaparib alone), 115% (inactive); in assay [12] (at 0.0781 µM, OCI-C5x cells, without rucaparib), 118% (inactive). Further, the viability is 96.9% (active) in assay [12] (at 0.0781 µM, OCI-P5x cells, with rucaparib 20 µM, 100% = cells with rucaparib alone); 103% (inactive) in assay [12] (at 0.0781 µM, OCI-P5x cells, without rucaparib); 111% (inactive) in assay [12] (at 0.313 µM, OCI-C5x cells, with rucaparib 10 µM, 100% = cells with rucaparib alone); 126% (inactive) in assay [12] (at 0.313 µM, OCI-C5x cells, without rucaparib); 99.2% (active) in assay [12] (at 0.313 µM, OCI-P5x cells, with rucaparib 20 µM, 100% = cells with rucaparib alone); 98.7% (active) in assay [12] (at 0.313 µM, OCI-P5x cells, without rucaparib). For the same compound, the viability in assay [12] (at 1.25 µM, OCI-C5x cells, with rucaparib 10 µM, 100% = cells with rucaparib alone) is 115% (inactive); in assay [12] (at 1.25 µM, OCI-C5x cells, without rucaparib), 133% (inactive); in [12] (at 1.25 µM, OCI-P5x cells, with rucaparib 20 µM, 100% = cells with rucaparib alone), 97.6% (active); in [12] (at 1.25 µM, OCI-P5x cells, without rucaparib), 99.7% (active); in assay [12] (at 5 µM, OCI-C5x cells, with rucaparib 10 µM, 100% = cells with rucaparib alone), 114% (inactive); in [12] (at 5 µM, OCI-C5x cells, without rucaparib) it was 139% (inactive). Also, the viability in assay [12] (at 5 µM, OCI-P5x cells, with rucaparib 20 µM, 100% = cells with rucaparib alone) was 103% (inactive); in [12] (at 5 µM, OCI-P5x cells, without rucaparib), 97.9% (active).

Consider `Cc1ccc(CN2CCNCC2)cc1NC(=O)CNc1ccc(F)c(F)c1`, for which the call in assay [1], in [2], in assay [8], in [4], in assay [5] and in [9] was inactive.

Broadly, the IC50 is the midpoint of a concentration-inhibition curve. With `COc1cccc2c1C(=O)c1c(O)c3c(c(O)c1C2=O)C[C@@](O)(C(=O)CO)C[C@@H]3O[C@H]1C[C@H](N)[C@H](OC2CCCCO2)[C@H](C)O1` (stereo partly specified), the AC50 in assay [1] is 417 nM (active) and 332 nM (active); in [2], 16.6 µM (active); in assay [8], 2.95 µM (active) and 833 nM (active); in assay [4] it was 4.68 µM (active) and 1.66 µM (active); in assay [5], 2.95 µM (active) and 2.35 µM (active). The IC50 in assay [9] is 6.61 µM (active) and 9.34 µM (active).

Turning to `CN(C)c1ccccc1CN1CCCN(Cc2ccccc2N(C)C)C1c1ccncc1`, the AC50 in [1] is 26.3 µM (active); in [2], 20.9 µM (active). Further, the call in assay [4], in assay [7] and in assay [9] was inactive. The SSMD in assay [11] came out at 1.08. Further, the cell count in [11] amounted to 6990. Further, the plate-normalised HSF1 focus index in assay [11] was 1.07 (inactive).

As to `CN(C(Cc1ccc(OS(=O)(=O)c2cccc3cnccc23)cc1)C(=O)N1CCN(c2ccccc2)CC1)S(=O)(=O)c1cccc2cnccc12` (stereo unspecified), the call in assay [1], in [2], in [8], in assay [7], in [5] and in assay [9] was inactive. In addition, the fold change in assay [6] (setting [13]) was 0.886 (inactive) and 0.945 (inactive); in assay [6] (setting [14]), 1.12 and 0.338. Besides, the cell count was 4410 and 6540 in [6] (setting [15]); 4980 and 6920 in [6] (setting [16]). Besides, the z-score in assay [10] (setting [17]) is -0.441 (inactive); in assay [10] (setting [18]) it was -1.42.
